Measurements taken from PubChem BioAssay (NCI).
This is part of a sample that, as a whole, favours compounds with a hit. Of some 79,000 tested, about 15% had one in any assay. Values without a mark were called inactive. Active and inactive are the calls of the source. Cut-off read from the data, not from the text of the source: active = growth inhibition above about 70%; inactive = the rest.

Experiments:
[1] = NCI Yeast Anticancer Drug Screen. Data for the rad50 strain (AID 155);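 note: 0% = growth of vehicle-only cultures of the same strain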; details: S. cerevisiae rad50 strain growth inhibition, hits give high values
In short: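 Vehicle-treated cultures provide the reference for the growth inhibition reported for compound-exposed, repair-deficient yeast.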

[2] = NCI Yeast Anticancer Drug Screen. Data for the mec2-1 strain (AID 157); details: S. cerevisiae mec2-1 strain, hits give high values
In short: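 Cells of the genetically defined mec2-1 yeast strain are incubated with test compound. Inhibition of growth is calculated against vehicle-treated controls.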

[3] = NCI Yeast Anticancer Drug Screen. Data for the sgs1 mgt1 strain (AID 161);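 note: 0% = growth of cultures given vehicle only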; details: S. cerevisiae sgs1 mgt1 strain, hits give high values
In short: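 Mutant yeast exposed to compound; growth scored against vehicle-only wells.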

[4] = NCI Yeast Anticancer Drug Screen. Data for the cln2 rad14 strain (AID 165);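 note: 0% = growth equal to vehicle treated cultures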; details: S. cerevisiae cln2 rad14 strain, hits give high values
In short: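 The screen exposed genetically defined yeast (cln2 rad14) to test compounds and scored growth inhibition relative to vehicle-treated controls.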

[5] = NCI Yeast Anticancer Drug Screen. Data for the bub3 strain (AID 167); details: S. cerevisiae bub3 mutant strain, hits give high values
In short: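 Mutant yeast screening strain plus compound; vehicle-treated cultures serve as the 0% inhibition reference.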

[6] = NCI Yeast Anticancer Drug Screen. Data for the mlh1 rad18 strain (AID 175); details: S. cerevisiae mlh1 rad18 strain growth inhibition, hits give high values
In short: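 Compound-treated yeast growth, normalised to vehicle controls. Strain bears defined DNA repair mutations.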

[7] = at 5.0 µM (retest, dose inferred, filed as 0.5)
[8] = at 50.0 µM (retest, dose inferred, filed as 5.0)

SMILES | growth inhibition [1, 7] | growth inhibition [1, 8] | growth inhibition ([1]; at 50.0 µM) | growth inhibition [2, 7] | growth inhibition [2, 8] | growth inhibition ([2]; at 50.0 µM) | growth inhibition [3, 7] | growth inhibition [3, 8] | growth inhibition ([3]; at 50.0 µM) | growth inhibition [4, 7] | growth inhibition [4, 8] | growth inhibition ([4]; at 50.0 µM) | growth inhibition [5, 7] | growth inhibition [5, 8] | growth inhibition ([5]; at 50.0 µM) | growth inhibition [6, 7] | growth inhibition [6, 8] | growth inhibition ([6]; at 50.0 µM)
ClC/C=C/c1ccccc1 | 2% | 31% | 68.8% | -1% | 11% | 16.9% | 3% | 15% | 61% | 6% | 1% | -7.2% | 7% | 20% | 37.1% | 3% | 18% | 62.6%
O=C(c1ccccc1)N(C1CCCCC1)C1CCCCC1 | 7% | 97% (active) | 98.1% (active) | 1% | 98% (active) | 98.5% (active) | 5% | 97% (active) | 99% (active) | -2% | 95% (active) | 98.9% (active) | -3% | 93% (active) | 98% (active) | 5% | 97% (active) | 98.3% (active)
Oc1c(Br)cc(Br)cc1-c1ccccc1 | 0% | 99% (active) | 98.1% (active) | 9% | 100% (active) | 99.5% (active) | 2% | 99% (active) | 99.5% (active) | -5% | 100% (active) | 99.2% (active) | -5% | 100% (active) | 99.3% (active) | -8% | 99% (active) | 99.3% (active)
CCOC(=O)c1c(Cl)nc2ccccc2c1N=[N+]=[N-] | -10% | 77% (active) | 79.3% (active) | 14% | 95% (active) | 82.5% (active) | -13% | 93% (active) | 88.7% (active) | 20% | 86% (active) | 58% | -21% | 81% (active) | 86.8% (active) | 2% | 95% (active) | 89.5% (active)
CC1=C(C(=O)Nc2cccc(Cl)c2)C(c2ccc([N+](=O)[O-])cc2)C(C(=O)Nc2cccc(Cl)c2)=C(C)N1 | 44% | 44% | 57.9% | 52% | 52% | 81.8% (active) | 34% | 34% | 65% | 32% | 32% | 79.5% (active) | 49% | 49% | 74.7% (active) | 51% | 51% | 61.8%
CC(=O)OCCSCCOC(C)=O | 20% | 90% (active) | 76.4% (active) | -1% | 84% (active) | 29.4% | 6% | 88% (active) | 81% (active) | 7% | 23% | 12.2% | 7% | 88% (active) | 39% | 7% | 90% (active) | 78.3% (active)
CCCCCCCCCCCCOP(=O)(N1CC1(C)C)N1CC1(C)C (stereo not given) | 4% | 61% | 72.7% (active) | 2% | 71% (active) | 58.1% | 1% | 67% | 82.8% (active) | 16% | 72% (active) | 34.2% | 24% | 97% (active) | 87.3% (active) | 4% | 87% (active) | 80.5% (active)
CN(C)CC(CN1CCCC1)C(=O)c1ccccc1 (stereo not given) | 13% | 24% | 56.6% | -2% | 36% | 41.4% | 13% | 32% | 66.5% | 26% | 33% | 11.2% | 6% | 39% | 65.5% | 15% | 32% | 75.2% (active)
COC(=O)/C=C(\Cl)C(=O)OC | 8% | 84% (active) | 99.3% (active) | 16% | 99% (active) | 99.7% (active) | 5% | 98% (active) | 99.5% (active) | 19% | 99% (active) | 97.5% (active) | 19% | 97% (active) | 99.5% (active) | 7% | 98% (active) | 99.2% (active)
Oc1c(C(O)(c2ccccc2)c2ccc3ccccc3c2O)ccc2ccccc12 | 17% | 81% (active) | 84.8% (active) | 3% | 81% (active) | 84.4% (active) | 13% | 76% (active) | 79.4% (active) | 9% | 96% (active) | 82.5% (active) | 21% | 95% (active) | 89.2% (active) | 9% | 85% (active) | 86.9% (active)
COC(=O)NC1CCCCCCCCCCC1I (stereo not given) | -4% | 97% (active) | 98.5% (active) | 14% | 99% (active) | 82.3% (active) | -5% | 99% (active) | 17.1% | 19% | 99% (active) | -2.05% | -5% | 99% (active) | 3.35% | 5% | 98% (active) | 99% (active)
Nc1cccc2c(O)cccc12 | -1% | 21% | 21.6% | 3% | 18% | 9.3% | -1% | 15% | 20.8% | 2% | 12% | 44.2% | 2% | 15% | 8.55% | -2% | 28% | 50.2%
NC(N)=Nc1ccc(Cc2ccc(N=C(N)N)cc2)cc1 | 0% | -3% | -33.2% | 0% | -4% | -58% | 2% | 0% | -17.9% | 3% | 2% | 45% | 3% | 2% | -10.2% | -6% | -4% | -39%
COc1ccc(/C=C2/C(=O)ON=C2C)cc1OC | -15% | 35% | 93.3% (active) | -14% | 48% | 85.5% (active) | -14% | 48% | 89.1% (active) | -12% | 17% | 42.7% | -3% | 55% | 94.6% (active) | -9% | 61% | 79.2% (active)
COc1ccc(-c2nc3c(C(=O)NCCN(C)C)cccc3c3ccccc23)cc1 | 14% | 42% | 70.5% (active) | 17% | 9% | 56% | -12% | 55% | 13.9% | 3% | 37% | 0.85% | 8% | 54% | -15.3% | 10% | 37% | 89.5% (active)
CCOC(=O)C(=O)Nc1nc2c(s1)C(=O)c1ccccc1C2=O | 14% | 96% (active) | 98.5% (active) | 18% | 98% (active) | 95.8% (active) | 14% | 99% (active) | 96.9% (active) | -3% | 89% (active) | 90% (active) | 46% | 96% (active) | 98.5% (active) | 17% | 94% (active) | 96.3% (active)
O=C(O)CCC(=O)NNc1ccccc1 | 8% | 68% | 57.9% | -1% | 66% | 85.9% (active) | 12% | 58% | 61.9% | 8% | 81% (active) | 83.2% (active) | 14% | 91% (active) | 90.3% (active) | 20% | 94% (active) | 86.1% (active)
Oc1cc(C(c2ccccc2)c2ccccc2)c2ccccc2c1O | 17% | 1% | 97.6% (active) | 26% | 8% | 98.5% (active) | 20% | 1% | 98.5% (active) | 13% | 0% | 97.7% (active) | 10% | 2% | 98.2% (active) | 34% | 1% | 97.8% (active)
Clc1cccc(Cl)c1C(Nc1nncs1)Nc1nncs1 | 0% | 85% (active) | 93.2% (active) | -9% | 51% | 79.8% (active) | 0% | 55% | 88.2% (active) | 8% | 42% | 72.9% (active) | -11% | 56% | 53% | 0% | 94% (active) | 97.3% (active)
CCS(=O)(=O)c1ccc(NC(=O)OC2CCCCCCC2)cc1 | 5% | 89% (active) | 95.8% (active) | 16% | 86% (active) | 80.6% (active) | 11% | 74% (active) | 65.5% | -50% | 88% (active) | 88.8% (active) | 6% | -30% | 95.2% (active) | 6% | 90% (active) | 91.6% (active)
